Measurements reported in PubChem BioAssay (EPA / NIEHS).
“And” between values parts separate entries of the source, which are not always exact repeats. Identical values can stand only once. A structure can be active in one record and inactive in another. The source made the active and inactive calls. Rule for the calls: active = hit-call score of the fitted dose curve at least 0.9, where 1 is the maximum; inactive = score below 0.9.

Experiments:
Conditions in all cases: primary human HUVEC with PBMC; actives raise or lower the signal
[1] = read-out: Interleukin-1 alpha (IL1a), IL1A (gene 3552); assay: BSK_LPS_IL1a: BioMAP Diversity Plus: LPS Assay for Interleukin-1 alpha (IL1a) Biomarker Activity (AID 2283080)
Procedure, shortened: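 Primary human HUVEC and PBMC co-culture stimulated with LPS is dosed and harvested at 24 h. Both increases and decreases in ELISA-measured IL-1a are scored relative to DMSO.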

[2] = read-out: Monocyte Chemoattractant Protein-1 (MCP1), CCL2 (gene 6347); assay: BSK_LPS_MCP1: BioMAP Diversity Plus: LPS Assay for Monocyte Chemoattractant Protein-1 (MCP1) Biomarker Activity (AID 2283081);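 for AC50: secreted MCP-1 protein quantified by ELISA in culture supernatant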
Procedure, shortened: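 Values derive from bidirectional fitting against DMSO of ELISA-measured MCP-1 in a human primary endothelial and mononuclear cell co-culture, 24 h after chemical addition under LPS activation.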

[3] = BSK_LPS_PGE2: BioMAP Diversity Plus: LPS Assay for Prostaglandin E2 (PGE2) Biomarker Activity (AID 2283082);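 for AC50: secreted prostaglandin E2 measured by ELISA in LPS-stimulated co-culture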
Procedure, shortened: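 PGE2 release measured by ELISA in an LPS-activated co-culture of human umbilical vein endothelial cells and peripheral blood mononuclear cells, read at 24 h post-dosing. DMSO served as baseline for bidirectional curve fitting.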

[4] = read-out: Macrophage colony-stimulating factor (MCSF), CSF1 (gene 1435); assay: BSK_LPS_MCSF: BioMAP Diversity Plus: LPS Assay for Macrophage colony-stimulating factor (MCSF) Biomarker Activity (AID 2283083)
Procedure, shortened: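 Bidirectional fit versus DMSO of ELISA-measured M-CSF in co-cultured human umbilical vein endothelial cells and PBMC, sampled 24 h after dosing.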

[5] = read-out: Tissue Factor, F3 (gene 2152); assay: BSK_LPS_TissueFactor: BioMAP Diversity Plus: LPS Assay for Tissue Factor Biomarker Activity (AID 2283084)
Procedure, shortened: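 Read-out: CD142 ELISA, 24 h. System: LPS-driven human endothelial/PBMC co-culture. Analysis: up- or down-signal fitted against DMSO.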

[6] = read-out: Tumor necrosis factor (Homo sapiens) (UniProt P01375); assay: BSK_LPS_TNFa: BioMAP Diversity Plus: LPS Assay for Tumour Necrosis Factor alpha (TNFa) Biomarker Activity (AID 2283085);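 for AC50: TNFa protein level quantified by ELISA in the co-culture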
Procedure, shortened: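 TNFa was quantified by ELISA in LPS-activated co-cultures of human endothelial cells and PBMC, 24 h post-dosing. Both increases and decreases versus DMSO were fitted.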

[7] = read-out: Vascular cell adhesion molecule 1 (VCAM1), VCAM1 (gene 7412); assay: BSK_LPS_VCAM1: BioMAP Diversity Plus: LPS Assay for Vascular cell adhesion molecule 1 (VCAM1) Biomarker Activity (AID 2283086)
Procedure, shortened: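 VCAM-1 quantified by ELISA in an LPS-activated co-culture of human endothelial cells and peripheral blood mononuclear cells, read 24 h post-treatment. Fitted in both directions versus DMSO; parallel SRB staining flags overt cytotoxicity.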

[8] = read-out: CD38, CD38 (gene 952); assay: BSK_SAg_CD38: BioMAP Diversity Plus: SAg Assay for CD38 Biomarker Activity (AID 2283087)
Procedure, shortened: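 CD38 quantified by ELISA (fluorescence) in a superantigen-activated endothelial cell–PBMC co-culture at 24 h post-dose. Activity fitted in both directions relative to DMSO; parallel SRB and Alamar Blue cytotoxicity read-outs.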

[9] = read-out: CD40, CD40 (gene 958); assay: BSK_SAg_CD40: BioMAP Diversity Plus: SAg Assay for CD40 Biomarker Activity (AID 2283088)
Procedure, shortened: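 Endpoint derived by fitting increases or decreases versus DMSO controls. CD40 is detected by fluorescence ELISA in a human vascular co-culture of endothelium and PBMC at 24 h.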

[10] = read-out: CD69, CD69 (gene 969); assay: BSK_SAg_CD69: BioMAP Diversity Plus: SAg Assay for CD69 Biomarker Activity (AID 2283089);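 for AC50: cell surface CD69 protein quantified by ELISA with fluorescence detection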
Procedure, shortened: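 Primary human vascular co-culture (umbilical vein endothelium with peripheral blood mononuclear cells) exposed to test chemical for 24 h. CD69 levels quantified by fluorescence ELISA; DMSO served as negative control for bidirectional fitting.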

Measured: AC50

Tumor necrosis factor (Homo sapiens), sequence (P01375 whole entry, looked up): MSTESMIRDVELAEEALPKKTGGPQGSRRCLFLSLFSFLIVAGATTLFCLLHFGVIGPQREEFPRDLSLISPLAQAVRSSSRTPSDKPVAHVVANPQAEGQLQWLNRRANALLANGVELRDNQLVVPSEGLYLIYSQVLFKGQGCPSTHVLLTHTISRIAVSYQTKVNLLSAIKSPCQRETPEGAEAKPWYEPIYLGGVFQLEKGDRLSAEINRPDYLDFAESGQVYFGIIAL

C=C(F)C(=O)OC(C(F)(F)F)C(F)(F)F
inactive: all assays above

CCn1cc(C(=O)O)c(=O)c2ccc(C)nc21
inactive: all assays above

C=C(C)C(=O)OCCC(F)(F)C(F)(F)C(F)(F)C(F)(F)C(F)(F)C(F)(F)C(F)(F)C(F)(F)F
inactive: [1] | [2] | [3] | [4] | [5] | [6] | [7] | [8] | [9] | [10]
active: [7] 1.22 µM

CC1=CC(C)C(C=O)C(C)C1 (stereo not drawn) (tested in a mixture with another compound)
inactive: all assays above

CC/C(=C(\c1ccccc1)c1ccc(OCCN(C)C)cc1)c1ccccc1
inactive: [3]
active: [1] 6.74 µM and 9.95 µM | [2] 28.3 µM and 12.4 µM | [3] 33.6 µM | [4] 15.3 µM and 8.1 µM | [5] 29.1 µM and 20 µM | [6] 28.6 µM and 17.4 µM | [7] 24.3 µM and 13.6 µM | [8] 8.87 µM and 7.95 µM | [9] 9.12 µM and 6.03 µM | [10] 8.89 µM and 8.09 µM

O=C(O)C(F)(F)OC(F)(F)C(F)(F)OC(F)(F)C(F)(F)C(F)(F)C(F)(F)F
inactive: [1] | [2] | [4] | [5] | [6] | [7] | [8] | [9] | [10]
active: [3] 15 µM and 11.1 µM | [7] 24.4 µM | [8] 41.9 µM | [9] 44 µM | [10] 34.2 µM

O=C(O)C(F)(F)C(F)(F)C(F)(F)C(F)(F)C(F)(F)C(F)(F)C(F)(F)C(F)F
inactive: all assays above

CCCCCCCC1CCCC1=O (stereo not drawn)
inactive: all assays above

CC(C)CCCC(C)(C)O
inactive: all assays above

CCCCN(CCO)CCO
inactive: all assays above

NC(=O)c1c(Cl)cccc1Cl
inactive: all assays above

CCOC(=O)C=Cc1ccccc1
inactive: all assays above

CC(=O)CCC=C(C)CCC=C(C)C
inactive: all assays above

c1ccc(OCCOc2ccccc2)cc1
inactive: [1] | [2] | [3] | [4] | [5] | [6] | [7] | [8] | [9] | [10]
active: [5] 5.17 µM | [8] 1.49 µM

CC(=O)c1ccc(C)cc1
inactive: all assays above

CCCO[Si](OCCC)(OCCC)OCCC
inactive: all assays above

CC(C)(CO)CO
inactive: all assays above

CCCCOCCOCCO
inactive: all assays above

OCC(F)(OC(F)(F)C(F)(OC(F)(F)C(F)(F)C(F)(F)F)C(F)(F)F)C(F)(F)F (stereo not drawn)
active: [1] 5.01 µM and 4.53 µM | [3] 5.49 µM and 5.04 µM | [6] 5.64 µM and 5.47 µM | [7] 5.05 µM | [9] 2.38 µM and 2.34 µM | [10] 3.33 µM and 713 nM
inactive: [2] | [4] | [5] | [7] | [8]

OCCN1CCOCC1
inactive: all assays above

COC(=O)c1ccc(C(=O)OC)cc1
inactive: all assays above

Nc1ccc(N)c([N+](=O)[O-])c1
active: [7] 5.09 µM | [10] 8.69 µM
inactive: all other assays above

CCC(=O)OCC=Cc1ccccc1
inactive: all assays above

CC(C)(C)c1cccc(O)c1
inactive: all assays above

O=C1OC2(c3ccc(O)cc3Oc3cc(O)ccc32)c2ccccc21
inactive: all assays above

C=C1CC/C=C(\C)CC[C@@H]2[C@@H]1CC2(C)C
active: [1] 31.8 µM | [3] 3.97 µM | [4] 31.6 µM | [5] 5.05 µM | [7] 29.4 µM | [8] 30.7 µM | [9] 31.7 µM | [10] 32.8 µM
inactive: [2] | [6]

COc1ccccc1NC(=O)CC(C)=O
inactive: all assays above

c1ccc(Sc2ccccc2)cc1
active: [1] 33.8 µM | [2] 20 µM | [4] 35.6 µM | [5] 37 µM | [7] 31.6 µM | [9] 32.3 µM | [10] 29.7 µM
inactive: [3] | [6] | [8]

CC(=O)OCC=C(C)CCC=C(C)CCC=C(C)C
inactive: all assays above

CCCCCCCCCCCCS
inactive: [1] | [5] | [6]
active: [2] 33.3 µM | [3] 3.97 µM | [4] 31.4 µM | [7] 20 µM | [8] 28.6 µM | [9] 20 µM | [10] 20 µM

c1ccc2c(c1)-c1ccc3ccc4cccc5cc-2c1c3c45
inactive: [1] | [3] | [6] | [7]
active: [2] 2.71 µM | [4] 1.38 µM | [5] 0.0082 µM | [8] 6.08 µM | [9] 1.98 µM | [10] 1.98 µM

CC(=O)OC(C)(C)C1CC=C(C)CC1 (stereo not drawn)
inactive: all assays above

CC1(C)[C@H](C=C(Cl)Cl)[C@H]1C(=O)OCc1cccc(Oc2ccccc2)c1
inactive: all assays above

C=CC(=O)OCC(CO)(COC(=O)C=C)COC(=O)C=C
active: [1] 0.404 µM | [2] 0.0816 µM | [3] 0.118 µM | [4] 0.379 µM | [5] 0.576 µM | [6] 163 nM | [7] 0.14 µM | [8] 0.34 µM | [9] 0.696 µM | [10] 0.384 µM

CCOC(=O)CCCCCCCCC(=O)OCC
inactive: all assays above

C#C[C@]1(O)CC[C@H]2[C@@H]3CCc4cc(O)ccc4[C@H]3CC[C@@]21C
active: [1] 20 µM | [2] 6.83 µM | [7] 6.47 µM
inactive: all other assays above

O=S(=O)(O)C(F)(F)C(F)(F)OC(F)(F)C(F)(F)F
inactive: all assays above

O=S1(=O)CC(Cl)(Cl)C(Cl)(Cl)C1
inactive: [3]
active: [1] 0.518 µM | [2] 1.76 µM | [4] 0.71 µM | [5] 0.538 µM | [6] 938 nM | [7] 0.797 µM | [8] 0.35 µM | [9] 0.48 µM | [10] 0.486 µM

C[C@]12CC[C@@H]3c4ccc(O)cc4CC[C@H]3[C@@H]1CC[C@@H]2O
active: [7] 16.5 µM | [8] 16.7 µM | [9] 15.8 µM | [10] 20 µM
inactive: all other assays above

CCCCCCCCCC(=O)OCC
inactive: all assays above

CC(C)Cc1ccc(C(C)C(=O)O)cc1 (stereo not drawn)
active: [3] 0.897 µM
inactive: all other assays above

O=C(c1ccc(OCCN2CCCCC2)cc1)c1c(-c2ccc(O)cc2)sc2cc(O)ccc12
active: [1] 21 µM | [2] 30.8 µM | [3] 20 µM | [5] 35.9 µM | [6] 33800 nM | [7] 28.4 µM | [8] 30.1 µM | [9] 19.4 µM | [10] 23 µM

CC=CC(=O)C1=C(C)C=CCC1(C)C
inactive: all assays above

C=C(C)C(N)=O
inactive: all assays above
